High-throughput results from PubChem.
ERp5 inh = inhibitors of ERp5-driven insulin aggregation, primary screen, biochemical, turbidity, absorbance 650 nm, single point; inhibition, % at 9.99 µM; 90 min; Protein disulfide-isomerase A6 (Homo sapiens), Q15084; 350,000 compounds, 0.05% hits;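 active = mean replicate inhibition above about 25%, with every replicate also reaching it, limit read from the data, passing the limit was not always enough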
PvdQ acylase = P. aeruginosa PvdQ acylase inhibitors, primary screen, biochemical, fluorescence, plate reader and imaging, single point. purified PvdQ acylase. PvdQ acylase [Pseudomonas aeruginosa LESB58]. AID 488965, 2010. inhibition, % at 10 µM. 340,000 compounds, 0.063% hits; in the data active = inhibition above about 30%, passing the limit was not always enough;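 note: 0% = vehicle neutral wells and 100% = reference inhibitor wells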
CaV13 FRET inh = Disruptors of the CACNA1D IQ motif to Ca2+-dependent inactivation inhibitor domain association, primary screening, Förster resonance energy transfer in intact living …; HEK cells, CFP/YFP FRET ICDI-IQ, plate reader, 10 min; percent FRET-ratio fall versus neutral wells; inhibition, % at 12.3 µM; 340,000 compounds, 0.098% hits; AID 743397;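 active = mean replicate inhibition of at least 30% and at least 1% of replicates passing that level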;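 note: 0% = median of the neutral control wells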
PDI turbidity = inhibitors of human PDI, primary screen, biochemical, turbidity, single point, plate reader. Protein disulfide-isomerase (Homo sapiens), P07237. PDI insulin aggregation turbidity, A650, 90 min. inhibition, % at 10 µM. 350,000 compounds, 0.052% hits. AID 588391, 2011;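 active = mean inhibition across replicates of 30% or more, whatever share of single replicates reach that level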
Target sequence (P07237 whole entry, looked up): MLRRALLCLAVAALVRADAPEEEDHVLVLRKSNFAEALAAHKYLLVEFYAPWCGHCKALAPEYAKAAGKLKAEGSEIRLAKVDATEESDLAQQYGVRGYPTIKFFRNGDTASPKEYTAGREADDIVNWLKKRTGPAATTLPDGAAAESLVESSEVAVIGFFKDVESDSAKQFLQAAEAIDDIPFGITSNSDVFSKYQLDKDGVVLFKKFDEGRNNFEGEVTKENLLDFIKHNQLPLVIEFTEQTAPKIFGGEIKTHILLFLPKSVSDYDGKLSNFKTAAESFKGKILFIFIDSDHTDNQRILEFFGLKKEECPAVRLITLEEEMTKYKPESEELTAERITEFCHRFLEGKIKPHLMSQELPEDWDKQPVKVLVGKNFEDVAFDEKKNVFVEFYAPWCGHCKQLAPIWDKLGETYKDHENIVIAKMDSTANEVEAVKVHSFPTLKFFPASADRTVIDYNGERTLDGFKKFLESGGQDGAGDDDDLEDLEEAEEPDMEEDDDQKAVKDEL
An asterisk follows results filed as active; · = no result shown; + = active, no number. This is a sample that favours compounds with a hit; in the whole collection about 0.2% have one here.

SMILES | ERp5 inh | PvdQ acylase | CaV13 FRET inh | PDI turbidity
O=C(N[C@H]1C=C[C@H](CC(=O)N2CCc3ccccc3C2)O[C@@H]1CO)C1CC1 | 6 | · | · | ·
O=C1C2C3C=CC(C4CC34)C2C(=O)N1Cc1ccco1 (centres undefined) | 3 | 41* | -21 | 0
COCC(=O)N(C)C[C@@H]1Oc2cc(C#CC(C)(C)O)ccc2S(=O)(=O)N([C@@H](C)CO)C[C@H]1C | 15 | · | · | ·
C[C@@H]1CN([C@@H](C)CO)C(=O)c2cc(-c3cccc(C#N)c3)cnc2O[C@@H]1CN(C)Cc1cncnc1 | 2 | · | · | ·
O=c1oc2c(CN3CCN(CCO)CC3)c(O)ccc2cc1-c1ccccn1 | -1 | -25 | + | -1
O=C(NCC1CCCCC1)c1cccc([N+](=O)[O-])c1 | 3 | 0 | -20 | 19
CN(C)C(=O)C[C@@H]1C[C@H]2c3cc(NS(C)(=O)=O)ccc3O[C@H]2[C@@H](CO)O1 | 93* | · | · | ·
CC1CCN(Cc2ccc(NC(=O)CC3Oc4ccccc4NC3=O)cc2)CC1 (centres undefined) | -5 | -21 | 52* | 2
CC1(C)CC(=O)C2=C(C1)OC(N)=C(C#N)[C@@H]2c1ccccc1[N+](=O)[O-] | 2 | -10 | 179* | 0
C=CCn1c(=N)c(C#N)cc2c(=O)n3ccccc3nc21 | · | -17 | 33* | -3
c1ccc(Cn2nnc3c(Nc4ccc5c(c4)OCO5)nc(C4CC4)nc32)cc1 | · | -10 | -4 | 66*
CCN1[C@@H]2Cn3c(ccc(-c4cccnc4)c3=O)[C@H]1[C@@H](C(=O)NC1CCCC1)[C@@H]2CO | 8 | · | · | ·
Cc1ccc(S(=O)(=O)Nc2ccc3c(c2)C(=O)N([C@@H](C)CO)C[C@@H](C)[C@H](CN(C)C(=O)NC(C)C)O3)cc1 | 8 | · | · | ·
CCOc1c(Cl)cc(CNC(C)(C)CC(C)(C)C)cc1OC | · | -6 | -4 | 35*
N#C[C@H]1[C@@H](c2ccc(C#CC3(O)CCCC3)cc2)[C@@H](CO)N1C(=O)C1CCCC1 | 1 | · | · | ·
Cc1cccc2sc(NNC(=O)c3ccc(S(=O)(=O)N4CCCC(C)C4)cc3)nc12 (centres undefined) | -4 | -2 | 43* | ·
Cc1noc(C)c1NC(=O)Nc1cccc2c1O[C@H](CN(C)S(=O)(=O)c1ccc(Cl)cc1)[C@@H](C)CN([C@H](C)CO)C2=O | 26* | · | · | ·
Fc1ccc(CNCc2cccc(Br)c2)cc1 | 3 | 31* | -2 | -1
C/C=C/c1ccc2c(c1)O[C@H](CN(C)C(=O)Cc1cccnc1)[C@H](C)CN([C@H](C)CO)S2(=O)=O | -4 | · | · | ·
O=C1CCc2cc(S(=O)(=O)NC(Cc3ccccc3)C(=O)NCCC3=CCCCC3)ccc2N1 (centres undefined) | 0 | -20 | 66* | 1
COc1ccc(CNC(=O)C2CCN(C(=O)c3ccc(F)cc3)CC2)cc1OC | -10 | -16 | -4 | -6
COc1cc(C(=O)NCCCNc2nc3c(C)cc(C)cc3cc2C#N)cc(OC)c1OC | 2 | -14 | 59* | -2
O=C(NC1CCCC1)c1cccc(Cl)c1 | 13 | 70* | -4 | 1
O=C(C[C@@H]1CC[C@@H]2[C@H](COC[C@H](O)CN2C(=O)Nc2cc(Cl)cc(Cl)c2)O1)NCC1CCCCC1 | 0 | · | · | ·
Cc1ccc(S(=O)(=O)N(C)C[C@H]2Oc3c(NC(=O)Nc4c(C)noc4C)cccc3C(=O)N([C@@H](C)CO)C[C@@H]2C)cc1 | -6 | · | · | ·
SMILES | ERp5 inh | PvdQ acylase | CaV13 FRET inh | PDI turbidity
COc1cccc(S(=O)(=O)N2CC3(CN(C(=O)Nc4cccc(F)c4)[C@H](CO)c4[nH]c5cc(OC)ccc5c43)C2)c1 | 69* | · | · | ·
CCOC(=O)c1cc2c(s1)-c1c(C)cccc1OC2 | -3 | 68* | -4 | ·
Cc1ccc(NC(=O)COc2ccccc2)c(NC(=O)c2ccco2)c1 | 30* | -5 | · | 10
CC(=O)C1=C(O)C(=O)N(CCc2c[nH]c3ccccc23)C1c1ccc(O)cc1 (centres undefined) | · | -1 | -4 | 46*
CCOC(=O)c1cc2c(=O)n3cccc(C)c3nc2n(CC(C)C)c1=NC(=O)c1ccco1 | 3 | 0 | 44* | -4
Cc1ccc(S[C@@H](CCN2CC[C@H](O)CCC2=O)c2ccccc2)cc1 | 1 | -15 | 33* | 8
O=C(C[C@H]1C[C@H]2c3cc(NC(=O)CC4CC4)ccc3O[C@H]2[C@H](CO)O1)NCC(F)(F)F | -3 | · | · | ·
Cn1nc(-c2ccc(Cl)cc2)c2cc(C(=O)N3CCN(c4ccccc4)CC3)sc21 | 3 | -3 | 48* | -4
C[C@H](CO)N1C[C@H](C)[C@@H](CN(C)C(=O)CN(C)C)Oc2cc(C#Cc3cccnc3)ccc2S1(=O)=O | -3 | · | · | ·
O=C(CCl)Nc1ccccc1Sc1ccc(Cl)cc1 | · | -8 | -3 | 50*
COc1ccc(Cn2nnnc2C(CC(C)C)N2CCC(C(N)=O)CC2)cc1 (centres undefined) | 3 | -1 | 43* | -2
O=C1NN(c2ccccc2)C(=O)C2C1C1C=CC2C12CC2 (centres undefined) | · | 53* | -4 | -8
O=C(NCC1CC1)c1cc([N+](=O)[O-])cc([N+](=O)[O-])c1 | 2 | 68* | -20 | -2
CCCCC(Sc1nc(N)c(NC(=O)c2ccc(OC)cc2)c(=O)[nH]1)C(=O)O (centres undefined) | 3 | -1 | -2 | 10
CC(C)CCN(CCC(C)C)CC(O)Cn1c2ccccc2c(=O)c2ccccc21 (centres undefined) | · | -10 | + | -1
CCCC(=O)Nc1ccc2c(c1)C(=O)N(C)C[C@@H](OC)[C@@H](C)CN(C(=O)CN(C)C)[C@H](C)CO2 | -4 | · | · | ·
O=C1CCc2cc(S(=O)(=O)NCc3ccc(Cl)cc3)cc3c2N1CC3 | 2 | -5 | -6 | -5
O=c1oc2c(CN3CCCCC3)c(O)ccc2cc1-c1nc2ccccc2[nH]1 | 2 | -13 | 35* | 8
OCCNc1c2ccccc2nc2ccccc12 | -3 | -8 | 51* | 3
O=C(Nc1cc(F)ccc1F)N[C@H]1CC[C@@H](CCn2cc(C3CC3)nn2)O[C@H]1CO | 0 | · | · | ·
O=C(COC(=O)CCc1nc2ccccc2c(=O)[nH]1)Nc1c(Cl)cccc1C(F)(F)F | 26* | -14 | -7 | 3
N#CN(Cc1ccccc1)Cc1ccccc1 | -2 | 92* | -5 | 2
COCCNC(=O)C[C@H]1CC[C@@H]2[C@@H](COc3ccc(NS(=O)(=O)c4ccc(Cl)cc4)cc3C(=O)N2C)O1 | 1 | · | · | ·
COc1ccc2c3c([nH]c2c1)[C@@H](CO)N(C(=O)Nc1cccc(F)c1)CC31CN(S(=O)(=O)c2cccc(C)c2)C1 | 2 | · | · | ·
COCCNC(=O)/C(C#N)=C/c1ccc(N2CCOCC2)o1 | · | 4 | -5 | 0
CN(C)Cc1cn(CC[C@H]2CC[C@H](NS(=O)(=O)c3ccccc3)[C@H](CO)O2)nn1 | 2 | · | · | ·
COc1ccccc1C(=O)Nc1ccc2c(c1)C(=O)N(C)C[C@@H](OC)[C@@H](C)CN[C@H](C)CO2 | 1 | · | · | ·
Cc1cc(C)nc(N(C#N)Cc2cccc3ccccc23)n1 | · | 0 | -5 | -5
